This is part of a sample that, as a whole, favours compounds with a hit. Of some 79,000 tested, about 15% had one in any assay. Calls of active or inactive are those of the source. No stated cut-off is given here; in the data, active means growth inhibition above about 70%; inactive means the rest.
Columns and labels:
[1] = NCI Yeast Anticancer Drug Screen. Data for the sgs1 mgt1 strain (AID 161);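 further: 0% = growth of cultures given vehicle only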; conditions: S. cerevisiae sgs1 mgt1 strain, hits give high values
Method in brief: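 Genetically altered yeast, compound exposure, growth inhibition relative to vehicle.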

[2] = NCI Yeast Anticancer Drug Screen. Data for the CLN2oe strain (AID 163);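 further: 0% = growth of vehicle-only control cultures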; conditions: S. cerevisiae CLN2oe strain, hits give high values
Method in brief: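 Inhibition relative to vehicle-treated yeast is reported. Cells: strain with genetic alteration in cell-cycle control, grown with compound.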

[3] = NCI Yeast Anticancer Drug Screen. Data for the cln2 rad14 strain (AID 165);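 further: 0% = growth equal to vehicle treated cultures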; conditions: S. cerevisiae cln2 rad14 strain, hits give high values
Method in brief: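 Each compound was tested on cln2 rad14 yeast. Inhibition of growth was calculated against vehicle-exposed controls.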

[4] = NCI Yeast Anticancer Drug Screen. Data for the bub3 strain (AID 167); conditions: S. cerevisiae bub3 mutant strain, hits give high values
Method in brief: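 Inhibition values come from growth of compound-treated mutant yeast normalised to vehicle-treated controls.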

[5] = NCI Yeast Anticancer Drug Screen. Data for the wt2 strain (AID 169);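 further: 0% = growth of vehicle-treated yeast cultures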; conditions: S. cerevisiae wt2 strain growth inhibition, hits give high values
Method in brief: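 Inhibition of yeast growth was determined after compound treatment, normalised to controls receiving only vehicle.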

[6] = NCI Yeast Anticancer Drug Screen. Data for the mlh1 strain (AID 171);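 further: 0% = growth of vehicle-treated control cultures of the same strain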; conditions: S. cerevisiae mlh1 strain growth inhibition, hits give high values
Method in brief: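 Vehicle-normalised growth inhibition of a repair- or checkpoint-altered yeast strain following compound treatment.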

[7] = NCI Yeast Anticancer Drug Screen. Data for the sgs1 strain (AID 173);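 further: 0% = growth of vehicle-only control cultures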; conditions: S. cerevisiae sgs1 mutant, hits give high values
Method in brief: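 Screen format: yeast with repair or checkpoint alterations, compound exposure, growth read relative to vehicle.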

[8] = NCI Yeast Anticancer Drug Screen. Data for the mlh1 rad18 strain (AID 175); conditions: S. cerevisiae mlh1 rad18 strain growth inhibition, hits give high values
Method in brief: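 Vehicle-treated cultures served as the reference for growth inhibition in a yeast strain carrying DNA damage repair alterations exposed to each compound.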

[9] = NCI Yeast Anticancer Drug Screen. Data for the rad52 strain (AID 147);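 further: 0% = growth of vehicle-treated control cultures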; conditions: S. cerevisiae rad52 mutant growth inhibition, hits give high values
Method in brief: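 Vehicle-treated cultures served as the reference for growth inhibition of compound-exposed yeast bearing a DNA repair mutation.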

[10] = NCI Yeast Anticancer Drug Screen. Data for the wt1 strain (AID 149);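 further: 0% = growth of vehicle-treated wt1 cultures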; conditions: S. cerevisiae wt1 strain (SPY 50644) growth inhibition, hits give high values
Method in brief: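 Vehicle-normalised growth inhibition; strain wt1; compound exposure.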

[11] = NCI Yeast Anticancer Drug Screen. Data for the rad50EPP+ strain (AID 151);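 further: 0% = growth of vehicle-treated control cultures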; conditions: S. cerevisiae rad50 mutant strain, hits give high values
Method in brief: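 In this screen, rad50EPP+ yeast were exposed to compounds. Growth inhibition was scored against vehicle-treated controls.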

[12] = NCI Yeast Anticancer Drug Screen. Data for the mgt1 strain (AID 153); conditions: S. cerevisiae mgt1 mutant growth inhibition, hits give high values
Method in brief: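 mgt1 strain exposed; growth vs vehicle control recorded as inhibition.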

[13] = NCI Yeast Anticancer Drug Screen. Data for the rad50 strain (AID 155);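 further: 0% = growth of vehicle-only cultures of the same strain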; conditions: S. cerevisiae rad50 strain growth inhibition, hits give high values
Method in brief: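 A DNA repair-deficient yeast mutant serves as the test organism; compound-induced growth inhibition is calculated against vehicle-treated cells.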

[14] = NCI Yeast Anticancer Drug Screen. Data for the mec2-1 strain (AID 157); conditions: S. cerevisiae mec2-1 strain, hits give high values
Method in brief: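 Vehicle-treated cultures served as reference for growth inhibition of compound-exposed mec2-1 yeast.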

[15] = NCI Yeast Anticancer Drug Screen. Data for the rad18 strain (AID 177); conditions: S. cerevisiae rad18 mutant growth inhibition, hits give high values
Method in brief: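 Test articles were incubated with altered yeast defective in DNA damage repair. Results are given as inhibition of growth versus vehicle.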

[16] = at 5.0 µM (retest, dose inferred, filed as 0.5)
[17] = at 50.0 µM (retest, dose inferred, filed as 5.0)

Measured: growth inhibition

CC1(C)N=C(N)N=C(N)N1c1cccc(N)c1.[Sn]
active: [8]; [17] 78%
inactive: [1]; at 50.0 µM 1.7% | [2]; at 1.2 µM -10% | [2]; at 3.7 µM -1% | [2]; at 11.0 µM -3% | [2]; at 33.0 µM -2% | [2]; at 100.0 µM -7% | [3]; [16] 5% | [3]; [17] 28% | [3]; at 50.0 µM -12.1% | [4]; at 1.2 µM -8% | [4]; at 3.7 µM -13% | [4]; [16] 9% | [4]; at 11.0 µM -18% | [4]; at 33.0 µM 4% | [4]; [17] 29% | [4]; at 50.0 µM 5.75% | [4]; at 100.0 µM 17% | [5]; at 1.2 µM -3% | [5]; at 3.7 µM -4% | [5]; at 11.0 µM -1% | [5]; at 33.0 µM 0% | [5]; at 100.0 µM 1% | [6]; at 1.2 µM 11% | [6]; at 3.7 µM 22% | [6]; at 11.0 µM 16% | [6]; at 33.0 µM 29% | [6]; at 100.0 µM 44% | [7]; at 1.2 µM 14% | [7]; at 3.7 µM 20% | [7]; at 11.0 µM 19% | [7]; at 33.0 µM 26% | [7]; at 100.0 µM 52% | [8]; [16] 43% | [8]; at 50.0 µM -49.6%

CSc1ccccc1[As](C)C
inactive: [9]; at 1.2 µM 1% | [9]; at 3.7 µM 16% | [10]; at 1.2 µM -1% | [10]; at 3.7 µM 15% | [11]; at 1.2 µM 1% | [11]; at 3.7 µM 11% | [12]; at 1.2 µM -1% | [12]; at 3.7 µM 16% | [13]; at 1.2 µM 7% | [13]; at 3.7 µM -15% | [14]; at 1.2 µM 2% | [14]; at 3.7 µM 24% | [3]; [16] 27% | [4]; at 1.2 µM -6% | [4]; at 3.7 µM 13% | [4]; [16] 1% | [4]; [17] 50% | [5]; at 1.2 µM -1% | [5]; at 3.7 µM 21% | [6]; at 1.2 µM 1% | [6]; at 3.7 µM 20% | [7]; at 1.2 µM 4% | [7]; at 3.7 µM 34% | [15]; at 1.2 µM 8% | [15]; at 3.7 µM 43%
active: [9]; at 11.0 µM 84% | [9]; at 33.0 µM 99% | [9]; at 100.0 µM 99% | [10]; at 11.0 µM 88% | [10]; at 33.0 µM 99% | [10]; at 100.0 µM 99% | [11]; at 11.0 µM 74% | [11]; at 33.0 µM 98% | [11]; at 100.0 µM 99% | [12]; at 11.0 µM 75% | [12]; at 33.0 µM 99% | [12]; at 100.0 µM 99% | [13]; [16] 96% | [13]; at 11.0 µM 86% | [13]; at 33.0 µM 98% | [13]; [17] 99% | [13]; at 50.0 µM 99.3% | [13]; at 100.0 µM 99% | [14]; [16] 90% | [14]; at 11.0 µM 92% | [14]; at 33.0 µM 99% | [14]; [17] 99% | [14]; at 50.0 µM 99.5% | [14]; at 100.0 µM 99% | [1]; [16] 97% | [1]; [17] 99% | [1]; at 50.0 µM 99.5% | [3]; [17] 98% | [3]; at 50.0 µM 98.1% | [4]; at 11.0 µM 77% | [4]; at 33.0 µM 99% | [4]; at 50.0 µM 98.8% | [4]; at 100.0 µM 99% | [5]; at 11.0 µM 85% | [5]; at 33.0 µM 99% | [5]; at 100.0 µM 99% | [6]; at 11.0 µM 90% | [6]; at 33.0 µM 99% | [6]; at 100.0 µM 100% | [7]; at 11.0 µM 95% | [7]; at 33.0 µM 99% | [7]; at 100.0 µM 99% | [8]; [16] 97% | [8]; [17] 99% | [8]; at 50.0 µM 99.5% | [15]; at 11.0 µM 92% | [15]; at 33.0 µM 99% | [15]; at 100.0 µM 99%

Reference: PubChem BioAssay (NCI)
